Unmarked numbers belong to inactive results. Activity calls are given as the source filed them. The rule behind the calls is not given here.
Test: Bcl-B/Bim-BH3 peptide binding displacement, dose response, counter-screen for TR3-derived Bcl-B inhibitor project, biochemical, fluorescence polarization (AID 1244)
Settings: Bcl-B/FITC-Bim-BH3 peptide binding

| Compound | EC50 |
| --- | --- |
| Cc1cc(C)nc(/N=C(/N)Nc2cccc(N)c2)n1 | > 25 µM |
| Cc1ccc(C)n1-c1ccc(Br)cc1C(=O)O | 0.48 µM (active) |
